The text below walks through data of PubChem BioAssay.

Experiment [1] deals with ATP-dependent translocase ABCB1 (Homo sapiens) (UniProt P08183). Kind of experiment: MDR1 (ABCB1) efflux transporter inhibition, cell-based (AID 377; in the data active = fluorescence slope change above about 50%). The following applies: MDR1-expressing cells, fluorescent substrate accumulation slope; stronger effect = higher value; concentration not given here.
Experiment [2] in a line: polyglutamine-triggered caspase-3 activation inhibitors, cell-based (AID 1583). The following applies: polyglutamine-induced caspase-3 activation, cell assay; stronger effect = higher value;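 tested at 10 µM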.
Experiment [3] can be described thus: suppressors of polyQ aggregation in yeast, 75Q-TubU reporter (AID 1593). The following applies: Yeast 75Q polyglutamine aggregation reporter.
The nature of experiment [4]: rescue of polyQ-huntingtin neuronal dysfunction in worms, whole organism, C. elegans mechanosensory neurons, N-terminal huntingtin (AID 1599). The following applies: touch response, stronger effect = higher value.
The nature of experiment [5]: inhibitors of mitochondrial cytochrome c release, biochemical, purified mitochondria (AID 1603).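 Note: mouse liver mitochondria challenged with calcium chloride; signal normalized to the plate average as 100%.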 Conditions: stronger effect = lower value.
The nature of experiment [6]: inhibitors of polyQ protein aggregation (AID 1604). The following applies: polyglutamine-induced protein aggregation inhibition assay; stronger effect = higher value; tested at 2.5 µM.
Experiment [7] in a line: enhancers of glutamate uptake in motor neurons, MN-1 cell line (AID 1612).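 Note: tested at 1 µM final; 0% = mean of DMSO vehicle wells on each plate; positive means more glutamate uptake than control and negative means less.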 The following applies: MN-1 motor neuron cells, stronger effect = higher value.
Experiment [8] in a line: reducers of polyQ inclusions in PC12 cells, cell-based, NGF-treated PC12, GFPQ80 (AID 1614).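 Note: lower means fewer inclusions and 0 means no inclusions at all.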 Conditions: PC12 NGF-treated GFP-polyQ80 inclusion reduction.
A short description of experiment [9]: suppressors of polyglutamine aggregation in yeast, 75Q-TubH (AID 1616). Conditions: S. cerevisiae 75Q-TubH polyglutamine aggregation suppression; stronger effect = higher value.
Experiment [10] is described as follows: hESC survival regulators, cell-based (AID 493140).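 Note: cells exposed to compounds for four days before counting.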 Conditions: human embryonic stem cell survival screen; stronger effect = higher value.

Results filed as inconclusive are left out. For some assays here: Measured potencies and affinities stand elsewhere. Activity calls are given as the source filed them. Unless noted, the rule behind the calls is not given here.

Chain of ATP-dependent translocase ABCB1 (Homo sapiens) (P08183 whole entry, looked up): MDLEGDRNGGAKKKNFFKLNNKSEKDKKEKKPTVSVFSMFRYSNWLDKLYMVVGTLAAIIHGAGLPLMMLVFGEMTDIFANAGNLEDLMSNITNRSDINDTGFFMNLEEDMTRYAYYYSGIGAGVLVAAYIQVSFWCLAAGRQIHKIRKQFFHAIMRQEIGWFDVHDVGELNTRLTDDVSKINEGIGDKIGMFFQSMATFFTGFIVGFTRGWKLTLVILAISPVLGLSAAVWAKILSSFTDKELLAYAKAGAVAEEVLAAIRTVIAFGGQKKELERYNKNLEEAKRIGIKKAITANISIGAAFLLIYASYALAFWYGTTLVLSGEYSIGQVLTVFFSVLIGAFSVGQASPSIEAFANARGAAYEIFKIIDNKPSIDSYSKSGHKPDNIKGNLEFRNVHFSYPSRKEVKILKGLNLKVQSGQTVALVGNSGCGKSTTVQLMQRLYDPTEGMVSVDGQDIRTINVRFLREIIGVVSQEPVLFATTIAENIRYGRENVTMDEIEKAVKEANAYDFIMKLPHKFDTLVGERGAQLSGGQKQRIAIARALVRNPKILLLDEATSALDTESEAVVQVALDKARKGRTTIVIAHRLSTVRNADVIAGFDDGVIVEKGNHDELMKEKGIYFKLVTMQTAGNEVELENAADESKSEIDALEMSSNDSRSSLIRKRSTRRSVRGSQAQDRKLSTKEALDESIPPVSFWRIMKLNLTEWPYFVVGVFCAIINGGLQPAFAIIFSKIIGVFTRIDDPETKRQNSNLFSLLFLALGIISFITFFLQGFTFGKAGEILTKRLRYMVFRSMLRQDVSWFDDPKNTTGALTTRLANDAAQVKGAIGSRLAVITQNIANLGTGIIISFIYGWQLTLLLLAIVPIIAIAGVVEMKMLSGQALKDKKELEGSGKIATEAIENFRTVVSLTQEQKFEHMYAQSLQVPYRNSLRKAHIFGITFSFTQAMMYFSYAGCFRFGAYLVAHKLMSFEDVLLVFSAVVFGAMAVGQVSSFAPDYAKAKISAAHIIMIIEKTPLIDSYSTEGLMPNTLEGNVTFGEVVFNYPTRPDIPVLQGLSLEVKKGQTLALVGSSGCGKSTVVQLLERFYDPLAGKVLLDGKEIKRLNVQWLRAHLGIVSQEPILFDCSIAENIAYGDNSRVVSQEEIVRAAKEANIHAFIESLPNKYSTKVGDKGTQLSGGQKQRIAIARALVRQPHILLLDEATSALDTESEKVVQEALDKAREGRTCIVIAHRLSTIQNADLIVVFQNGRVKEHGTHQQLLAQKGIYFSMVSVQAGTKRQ

For the compound `CC[C@]12CCCN3CCc4c(n(c5ccccc45)C(=O)C1)[C@@H]32`, the fluorescence slope change in [1] is 12.1% (inactive). The inhibition in [2] is 11.5%. The score in experiment [3] stood at 1.49. The same compound displayed a rescue above control in [4] of 15.2. Also, in experiment [5], the cytochrome c release ratio was determined as 1.06. In experiment [6], this compound had an inhibition of aggregation of 76%. Moreover, the glutamate uptake change in experiment [7] was -6.74%. The same compound showed an inclusion score in experiment [8] of 2. This compound had an aggregation suppression score in experiment [9] of 1.73. The survival in experiment [10] was 2 (inactive).
With `CN1CCOC(c2ccccc2)c2ccccc2C1` (configuration not stated), the fluorescence slope change in experiment [1] is 5.9% (inactive). For the same compound, the inhibition in [2] came out at 4.24%. In experiment [3], the score came to 1.08. For the same compound, the rescue above control in experiment [4] was -6.88. Besides, the cytochrome c release ratio in [5] was 0.83. The inhibition of aggregation in experiment [6] amounted to 74.7%. Further, the glutamate uptake change in experiment [7] was determined as 0.43%. For the same compound, the inclusion score in experiment [8] came to 1.5. The compound also yielded an aggregation suppression score in experiment [9] of 1.44. The survival in experiment [10] was 21.3 (inactive).
With `Cc1cccc(N(C)C(=S)Oc2ccc3ccccc3c2)c1`, the inhibition in [2] is -3.4%. In experiment [3], the score was -1.43. In [4], this compound came in with a rescue above control of -1.37. Also, in [5], the cytochrome c release ratio amounted to 0.96. For the same compound, the inhibition of aggregation in experiment [6] turned out to be 57.4%. The glutamate uptake change in [7] was -6.25%. For the same compound, the inclusion score in experiment [8] came to 2. The compound also gave an aggregation suppression score in experiment [9] of 0.257. The survival in [10] is 27.3 (inactive).
As to `O=C(O)CCC(=O)Nc1ccc(S(=O)(=O)Nc2nccs2)cc1`, the fluorescence slope change in experiment [1] was 2.1% (inactive). The inhibition in [2] is -5.43%. In experiment [3], this compound gave a score of 1.2. The rescue above control in [4] is -4.64. The cytochrome c release ratio in experiment [5] turned out to be 0.78. Moreover, the inhibition of aggregation in experiment [6] was 100%. For the same compound, the glutamate uptake change in experiment [7] turned out to be 14.7%. For the same compound, the inclusion score in experiment [8] was 2. Besides, in experiment [9], the aggregation suppression score was 1.1. Also, in experiment [10], the survival was 6.17 (inactive).
With `CC1=C(C(=O)O)N2C(=O)[C@@H](NC(=O)[C@H](N)c3ccc(O)cc3)[C@H]2SC1`, the inhibition in experiment [2] is -20.4%. In experiment [3], the score amounted to 1.38. This compound registered a rescue above control in [4] of 2.74. Also, in [5], the cytochrome c release ratio was 0.96. In experiment [6], the inhibition of aggregation amounted to 74.6%. Also, the glutamate uptake change in experiment [7] was -6.33%. Moreover, the inclusion score in [8] was 2.5. The compound further gave an aggregation suppression score in experiment [9] of 1.47. Besides, the survival in experiment [10] is 5 (inactive).
Consider `CCCc1ncc(C[n+]2ccccc2C)c(N)n1`, for which the inhibition in experiment [2] was -2.36%. Further, the score in experiment [3] turned out to be 1.6. This compound yielded a rescue above control in experiment [4] of -0.43. For the same compound, in experiment [5], the cytochrome c release ratio amounted to 0.95. In [6], this compound displayed an inhibition of aggregation of 84.8%. In [7], the glutamate uptake change was determined as 5.76%. This compound yielded an inclusion score in [8] of 1.5. The compound further yielded an aggregation suppression score in experiment [9] of 0.986. Moreover, in experiment [10], the survival is 8.58 (inactive).
On to `O=C(OCc1ccccc1)c1ccccc1`, for which the inhibition in [2] was determined as 4.26%. Further, the score in experiment [3] is 0.45. This compound also came in with a rescue above control in experiment [4] of 0.5. In addition, in experiment [5], the cytochrome c release ratio amounted to 1.04. The same compound registered an inhibition of aggregation in experiment [6] of 74%. The glutamate uptake change in [7] is 36%. The compound further came in with an aggregation suppression score in [9] of 0.363.
On to `CN(C)CCOC(=O)C(c1ccccc1)C1(O)CCCC1` (configuration not stated), for which the inhibition in experiment [2] was -1.25%. Also, the score in experiment [3] is 1.17. The rescue above control in experiment [4] is -1.73. Besides, in experiment [5], the cytochrome c release ratio was determined as 0.87. This compound had an inhibition of aggregation in [6] of 90.7%. For the same compound, the glutamate uptake change in experiment [7] was -0.32%. In [8], this compound displayed an inclusion score of 2. In experiment [9], the aggregation suppression score was determined as 1.32. In addition, the survival in experiment [10] was 12.5 (inactive).
Regarding `Cc1cc(-c2ccccc2)nnc1NCCN1CCOCC1`, the inhibition in experiment [2] is 7.39%. In experiment [3], this compound displayed a score of 1.28. In experiment [4], this compound gave a rescue above control of 5.33. The cytochrome c release ratio in experiment [5] was 1.03. For the same compound, in experiment [6], the inhibition of aggregation was 66.7%. Moreover, in experiment [7], the glutamate uptake change turned out to be 4.73%. Also, in experiment [8], the inclusion score amounted to 1. This compound also gave an aggregation suppression score in experiment [9] of 1.11. Also, the survival in experiment [10] is 17.2 (inactive).
For the compound `Nc1ccc(S(=O)(=O)Nc2nccs2)cc1`, the inhibition in [2] amounted to 6.1%. For the same compound, the score in [3] is 1.37. The compound further registered a rescue above control in [4] of -1.24. In addition, the cytochrome c release ratio in experiment [5] was 0.85. In experiment [6], this compound showed an inhibition of aggregation of 66.2%. The glutamate uptake change in [7] is 13.7%. In addition, the inclusion score in experiment [8] came out at 2. This compound gave an aggregation suppression score in experiment [9] of 1.31. For the same compound, in experiment [10], the survival is 23.3 (inactive).
Turning to `Oc1ccc(Cl)cc1Cc1cc(Cl)ccc1O`, the inhibition in [2] was determined as 7.6%. Also, in experiment [3], the score was -0.49. In [4], the rescue above control turned out to be 0. Moreover, in experiment [5], the cytochrome c release ratio worked out at 0.36. This compound also returned an inhibition of aggregation in experiment [6] of 29.6%. For the same compound, the glutamate uptake change in [7] is -22.2%. Moreover, the aggregation suppression score in [9] was -0.099.
Take `Cc1cc(C)nc(NS(=O)(=O)c2ccc(N)cc2)n1`: in experiment [2], the inhibition is 5.54%. In addition, the score in experiment [3] is 1.45. The rescue above control in experiment [4] is -12.8. Also, the cytochrome c release ratio in [5] was 1.13. This compound gave an inhibition of aggregation in experiment [6] of 22.2%. The glutamate uptake change in [7] was 2.45%. The same compound had an inclusion score in experiment [8] of 2. The same compound displayed an aggregation suppression score in experiment [9] of 1.21. Besides, the survival in [10] is 3.75 (inactive).
